We go through 22 compounds from PubChem BioAssay (NCI).

Values joined by “and” are separate entries in the source; they are usually repeats but may differ in a detail not shown here. Equal entries are not always repeated. The panel holds about 79,000 compounds, 15% with a hit somewhere; the sample as a whole holds those more often. Active and inactive are the calls of the source. Rule as the data show it: active = growth inhibition above about 70%; inactive = the rest.

The assay can be described thus: NCI Yeast Anticancer Drug Screen. Data for the mec2-1 strain (AID 157). The settings on record: S. cerevisiae mec2-1 strain, at 50.0 µM (retest, dose inferred, filed as 5.0), active compounds read high. Put shortly: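 Growth inhibition is read against vehicle-treated controls after compound exposure of the mec2-1 yeast strain, which is defective in DNA damage repair or cell cycle control.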
Consider `CCN(CC)CCC(=O)/C=C/c1ccccc1`, for which the growth inhibition was 100% (active).
As to `CC1(O)Cc2c(O)c3c(c(O)c2CC1O)C(=O)C=CC3=O` (configuration not stated), the growth inhibition is 46% (inactive).
As for `Cc1ccc2c(c1)C1(C)OC(C=CC1=O)O2` (configuration not stated), the growth inhibition was 99% (active).
Consider `Fc1cccc(CSC(=S)Nc2ccc(F)c(F)c2)c1`, for which the growth inhibition was 99% (active).
Under `CCN(CCO)CCNc1ccc(C)c2sc3ccccc3c(=O)c12` stands 92% (active); under `Cc1n(-c2ccccc2)c2c([n+]1Cc1ccc([N+](=O)[O-])cc1)C(=O)c1ccccc1C2=O`, 98% (active).
For the compound `CC(=O)OC1COC(n2c(N)c(C#N)c(-c3ccccc3)c(C#N)c2=S)C(OC(C)=O)C1OC(C)=O` (configuration not stated), the growth inhibition was 3% (inactive) and 57% (inactive).
For `O=c1[nH]c2cc([N+](=O)[O-])ccc2nc1/C=C(\O)c1ccc([N+](=O)[O-])cc1`, the growth inhibition is 59% (inactive).
For `Cc1n(Cc2ccccc2)c2c([n+]1C)C(=O)c1ccccc1C2=O`, the growth inhibition is 98% (active).
Regarding `CS(=O)(=O)OCCN(CCOS(C)(=O)=O)c1ccc(C=Nc2ccc(-c3csc(Cc4ccccc4)n3)cc2)c(Cl)c1`, the growth inhibition is 93% (active).
With `CCCCCCCCCCS(=O)CC(CO)NC(=O)/C=C/c1c(C)[nH]c(=O)[nH]c1=O` (configuration not stated) the figure was 94% (active); with `C/C(=N\O)c1cc(Br)cc([N+](=O)[O-])c1O`, 35% (inactive); with `COc1cc2c(c(OC)c1OC)-c1ccc(SC)c(=O)cc1C(NC(=O)c1ccccc1)CC2` (configuration not stated), 61% (inactive).
In the case of `COc1cccc2c1C(=O)c1c(O)c3c(c(O)c1C2=O)C[C@@](O)(C(C)=O)C[C@@H]3OC1CC(O)C(O)C(C)O1` (some centres not stated), the growth inhibition is 94% (active).
Regarding `CCCCCCCc1c(Cl)nc(Cl)nc1Cl`, the growth inhibition is 97% (active).
For `O=C1/C(=C/c2ccc(Cl)cc2)CNC/C1=C\c1ccc(Cl)cc1`, the growth inhibition was 87% (active) and 78% (active).
With `O=C1C(Cl)=C(N2CCN(C3=C(Cl)C(=O)c4ccccc4C3=O)CC2)C(=O)c2ccccc21` the figure was 99% (active); with `O=C1c2ccccc2-n2c1nc1ccccc1c2=O`, 48% (inactive); with `Nc1ccc(Cn2ccc3c4c(N)nc(N)nc4ccc32)cc1`, 96% (active).
Under `Nc1nc(N)c2c(Cl)c(CNc3ccc(Cl)c(Cl)c3)ccc2n1` stands 98% (active).
In the case of `Cc1cc(NCCCCCCCNc2cc(C)nc3cc([N+](=O)[O-])ccc23)c2ccc([N+](=O)[O-])cc2n1`, the growth inhibition is 83% (active).
Turning to `CCCCCCCCCCCCCCCCCC(=O)NCCO`, the growth inhibition was -5% (inactive).
